Data as given in ChEMBL document CHEMBL3988442, “University of Dundee, Small-Polar-MMV Screening Library” (2021).
For some assays here: Measured potencies and affinities stand elsewhere.

Columns and labels:
Parameters in all cases: scale not given: direction of the effect not stated beside the values
[1] = biological target: Protein translocase subunit SecA (Escherichia coli (strain K12)) (UniProt P10408); test: Assay to Identify E. coli SecA ATPase Inhibitors; assay type: functional; details: 30 µM
Protein translocase subunit SecA (Escherichia coli (strain K12)), sequence (P10408 whole entry): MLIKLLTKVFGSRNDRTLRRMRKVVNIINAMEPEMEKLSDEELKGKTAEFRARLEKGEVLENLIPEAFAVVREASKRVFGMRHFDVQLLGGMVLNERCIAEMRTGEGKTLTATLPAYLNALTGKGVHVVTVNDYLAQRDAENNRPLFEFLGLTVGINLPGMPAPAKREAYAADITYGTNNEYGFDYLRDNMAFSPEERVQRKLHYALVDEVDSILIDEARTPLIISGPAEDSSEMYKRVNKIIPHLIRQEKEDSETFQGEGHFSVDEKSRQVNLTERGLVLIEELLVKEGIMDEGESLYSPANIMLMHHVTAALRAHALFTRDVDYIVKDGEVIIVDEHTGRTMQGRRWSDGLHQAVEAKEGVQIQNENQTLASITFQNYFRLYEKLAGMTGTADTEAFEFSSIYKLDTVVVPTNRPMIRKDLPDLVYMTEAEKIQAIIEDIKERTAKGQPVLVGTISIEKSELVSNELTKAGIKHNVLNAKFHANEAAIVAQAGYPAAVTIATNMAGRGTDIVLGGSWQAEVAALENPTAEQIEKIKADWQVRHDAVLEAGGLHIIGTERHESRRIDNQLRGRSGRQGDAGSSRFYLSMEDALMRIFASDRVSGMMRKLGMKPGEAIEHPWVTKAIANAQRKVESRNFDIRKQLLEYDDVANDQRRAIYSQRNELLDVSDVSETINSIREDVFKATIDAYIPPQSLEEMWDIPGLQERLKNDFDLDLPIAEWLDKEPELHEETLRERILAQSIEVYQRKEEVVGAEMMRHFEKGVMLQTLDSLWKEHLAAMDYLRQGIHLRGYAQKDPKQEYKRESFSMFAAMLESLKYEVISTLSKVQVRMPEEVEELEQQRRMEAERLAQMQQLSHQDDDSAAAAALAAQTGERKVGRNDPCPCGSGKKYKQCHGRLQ

[2] = biological target: T1, Ubiquitin-activating enzyme e1, putative (Leishmania donovani (strain BPK282A1)) (UniProt E9BSI1); test: Leishmania donovani Ubiquitin Activating Enzyme (LdE1); assay type: functional; details: 30 µM
T1 sequence (whole entry): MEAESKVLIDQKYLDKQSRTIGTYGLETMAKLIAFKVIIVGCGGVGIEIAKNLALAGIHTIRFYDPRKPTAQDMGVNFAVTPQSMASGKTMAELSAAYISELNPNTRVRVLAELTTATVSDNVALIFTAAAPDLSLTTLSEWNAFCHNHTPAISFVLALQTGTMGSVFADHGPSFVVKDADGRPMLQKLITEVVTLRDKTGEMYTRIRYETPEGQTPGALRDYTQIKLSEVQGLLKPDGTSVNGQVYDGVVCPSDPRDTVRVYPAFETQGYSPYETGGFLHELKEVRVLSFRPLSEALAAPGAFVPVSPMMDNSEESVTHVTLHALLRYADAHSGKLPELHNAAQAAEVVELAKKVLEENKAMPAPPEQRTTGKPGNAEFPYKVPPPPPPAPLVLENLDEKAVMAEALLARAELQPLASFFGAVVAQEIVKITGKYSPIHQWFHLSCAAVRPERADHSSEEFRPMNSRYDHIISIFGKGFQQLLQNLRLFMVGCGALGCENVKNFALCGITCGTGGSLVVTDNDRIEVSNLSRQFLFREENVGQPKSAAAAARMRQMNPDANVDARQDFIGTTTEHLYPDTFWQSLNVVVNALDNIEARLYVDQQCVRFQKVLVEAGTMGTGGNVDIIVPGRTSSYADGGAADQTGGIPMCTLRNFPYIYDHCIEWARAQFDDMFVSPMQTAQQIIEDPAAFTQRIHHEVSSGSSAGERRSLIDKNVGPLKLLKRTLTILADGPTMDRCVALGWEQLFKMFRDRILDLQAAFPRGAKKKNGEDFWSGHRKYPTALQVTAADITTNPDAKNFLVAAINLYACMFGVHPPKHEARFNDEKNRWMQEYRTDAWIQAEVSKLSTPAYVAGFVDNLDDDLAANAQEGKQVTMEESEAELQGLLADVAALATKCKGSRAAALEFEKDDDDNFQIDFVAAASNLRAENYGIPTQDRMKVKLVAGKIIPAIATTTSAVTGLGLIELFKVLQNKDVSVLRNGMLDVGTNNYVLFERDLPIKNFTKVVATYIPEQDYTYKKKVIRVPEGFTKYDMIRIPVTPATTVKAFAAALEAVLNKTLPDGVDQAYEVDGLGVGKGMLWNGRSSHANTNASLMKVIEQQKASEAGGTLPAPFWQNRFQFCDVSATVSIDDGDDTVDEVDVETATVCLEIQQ

[3] = biological target: Sialic acid-binding Ig-like lectin 9 (Homo sapiens) (UniProt Q9Y336); test: Hs-Siglec9 ALPHAscreen SOP 20170721; details: 10 µM
Sialic acid-binding Ig-like lectin 9 (Homo sapiens), sequence (Q9Y336 whole entry): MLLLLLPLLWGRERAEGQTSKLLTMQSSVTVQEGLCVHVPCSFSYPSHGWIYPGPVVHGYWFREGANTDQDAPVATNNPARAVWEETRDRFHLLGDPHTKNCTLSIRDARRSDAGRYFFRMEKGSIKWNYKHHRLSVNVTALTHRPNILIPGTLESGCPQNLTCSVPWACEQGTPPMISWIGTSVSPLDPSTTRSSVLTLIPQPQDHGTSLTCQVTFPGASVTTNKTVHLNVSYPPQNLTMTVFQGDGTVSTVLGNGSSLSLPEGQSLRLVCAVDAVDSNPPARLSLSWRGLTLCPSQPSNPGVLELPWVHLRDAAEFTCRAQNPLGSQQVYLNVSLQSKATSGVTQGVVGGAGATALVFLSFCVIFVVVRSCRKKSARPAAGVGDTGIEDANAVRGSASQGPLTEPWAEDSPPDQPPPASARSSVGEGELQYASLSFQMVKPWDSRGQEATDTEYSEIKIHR

Trypanosoma cruzi = test: Trypanosoma cruzi phosphomannomutase and mannose-1-phosphate guanylyltransferase assay; assay type: functional; details: 10 µM
[4] = biological target: T2, Arginase-2, mitochondrial (Homo sapiens) (UniProt P78540); test: in vitro enzyme assay to detect the production of urea directly proportional to the activity of Arginase II; assay type: functional; details: 33.3 µM; further: in the data most compounds retested in dose-response had high values
T2 sequence (whole entry): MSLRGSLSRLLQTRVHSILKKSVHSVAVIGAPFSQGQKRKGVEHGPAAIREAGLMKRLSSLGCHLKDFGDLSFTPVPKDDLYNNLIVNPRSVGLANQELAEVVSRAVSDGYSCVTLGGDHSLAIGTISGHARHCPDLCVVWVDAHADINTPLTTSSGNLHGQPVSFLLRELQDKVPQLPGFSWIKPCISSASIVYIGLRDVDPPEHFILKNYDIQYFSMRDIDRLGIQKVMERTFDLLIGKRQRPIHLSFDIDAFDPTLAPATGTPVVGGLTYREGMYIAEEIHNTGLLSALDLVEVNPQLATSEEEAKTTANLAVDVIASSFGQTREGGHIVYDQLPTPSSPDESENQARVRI

[5] = biological target: T3, Proteasome subunit beta (Trypanosoma cruzi) (UniProt O96673); test: Trypanosoma cruzi proteasome chymotrypsin-like activity (TcProtChymo) assay.; further: in the data most compounds retested in dose-response had high values; assay type: functional; details: 9.37 µM
T3 sequence (whole entry): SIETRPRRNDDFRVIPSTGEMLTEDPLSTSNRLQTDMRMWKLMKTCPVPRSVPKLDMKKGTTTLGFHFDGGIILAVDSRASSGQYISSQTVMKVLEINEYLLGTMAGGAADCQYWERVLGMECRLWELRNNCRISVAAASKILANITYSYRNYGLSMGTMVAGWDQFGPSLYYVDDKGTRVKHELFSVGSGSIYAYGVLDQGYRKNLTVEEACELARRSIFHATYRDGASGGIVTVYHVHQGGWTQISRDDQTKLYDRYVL

Homo sapiens = organism: Homo sapiens; test: To identify inhibition of the IFN signalling (Jak-Stat) pathway via expression of an eGFP reporter gene under the control of an IFN-stimulated response element (ISRE) containing MxA promoter.; assay type: functional; details: 30 µM
[6] = biological target: T4, Tyrosyl-tRNA synthetase, putative (Trypanosoma cruzi (strain CL Brener)) (UniProt Q4DSP6); test: Trypanosoma cruzi tyrosyl tRNA synthetase (TcYRS) _High Tyrosine SOP; assay type: functional; details: 30 µM; further: in the data most compounds retested in dose-response had high values
T4 sequence (whole entry): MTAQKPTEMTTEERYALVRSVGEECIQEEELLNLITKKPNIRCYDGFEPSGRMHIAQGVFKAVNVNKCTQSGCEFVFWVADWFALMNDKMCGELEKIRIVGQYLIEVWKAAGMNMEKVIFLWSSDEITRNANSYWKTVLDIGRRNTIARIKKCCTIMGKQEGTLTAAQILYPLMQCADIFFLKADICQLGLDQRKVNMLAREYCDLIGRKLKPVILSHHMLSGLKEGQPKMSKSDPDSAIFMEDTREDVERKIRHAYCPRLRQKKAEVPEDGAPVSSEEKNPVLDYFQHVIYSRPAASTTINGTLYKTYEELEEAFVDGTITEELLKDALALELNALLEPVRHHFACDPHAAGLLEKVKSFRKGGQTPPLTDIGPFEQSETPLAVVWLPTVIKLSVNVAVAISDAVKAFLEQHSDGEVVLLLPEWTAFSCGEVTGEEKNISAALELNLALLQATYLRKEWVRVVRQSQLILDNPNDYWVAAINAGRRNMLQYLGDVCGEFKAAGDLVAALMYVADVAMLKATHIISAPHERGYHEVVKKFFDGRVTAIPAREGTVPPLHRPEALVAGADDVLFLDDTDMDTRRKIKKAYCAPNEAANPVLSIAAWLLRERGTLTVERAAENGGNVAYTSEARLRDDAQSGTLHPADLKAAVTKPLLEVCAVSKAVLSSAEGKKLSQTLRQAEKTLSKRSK

[7] = biological target: T4, Tyrosyl-tRNA synthetase, putative (Trypanosoma cruzi (strain CL Brener)); test: Trypanosoma cruzi tyrosyl tRNA synthetase (TcYRS) SOP; assay type: functional; details: 30 µM
[8] = biological target: Chromo domain-containing protein 1 (Saccharomyces cerevisiae (strain ATCC 204508 / S288c) (Baker's yeast)) (UniProt P32657); test: ScCHD-1 Enzyme Inhibition Assay; assay type: functional; details: 30 µM; further: in the data most compounds retested in dose-response had high values
Chromo domain-containing protein 1 (Saccharomyces cerevisiae (strain ATCC 204508 / S288c) (Baker's yeast)), sequence (P32657 whole entry, the tested form may be a part): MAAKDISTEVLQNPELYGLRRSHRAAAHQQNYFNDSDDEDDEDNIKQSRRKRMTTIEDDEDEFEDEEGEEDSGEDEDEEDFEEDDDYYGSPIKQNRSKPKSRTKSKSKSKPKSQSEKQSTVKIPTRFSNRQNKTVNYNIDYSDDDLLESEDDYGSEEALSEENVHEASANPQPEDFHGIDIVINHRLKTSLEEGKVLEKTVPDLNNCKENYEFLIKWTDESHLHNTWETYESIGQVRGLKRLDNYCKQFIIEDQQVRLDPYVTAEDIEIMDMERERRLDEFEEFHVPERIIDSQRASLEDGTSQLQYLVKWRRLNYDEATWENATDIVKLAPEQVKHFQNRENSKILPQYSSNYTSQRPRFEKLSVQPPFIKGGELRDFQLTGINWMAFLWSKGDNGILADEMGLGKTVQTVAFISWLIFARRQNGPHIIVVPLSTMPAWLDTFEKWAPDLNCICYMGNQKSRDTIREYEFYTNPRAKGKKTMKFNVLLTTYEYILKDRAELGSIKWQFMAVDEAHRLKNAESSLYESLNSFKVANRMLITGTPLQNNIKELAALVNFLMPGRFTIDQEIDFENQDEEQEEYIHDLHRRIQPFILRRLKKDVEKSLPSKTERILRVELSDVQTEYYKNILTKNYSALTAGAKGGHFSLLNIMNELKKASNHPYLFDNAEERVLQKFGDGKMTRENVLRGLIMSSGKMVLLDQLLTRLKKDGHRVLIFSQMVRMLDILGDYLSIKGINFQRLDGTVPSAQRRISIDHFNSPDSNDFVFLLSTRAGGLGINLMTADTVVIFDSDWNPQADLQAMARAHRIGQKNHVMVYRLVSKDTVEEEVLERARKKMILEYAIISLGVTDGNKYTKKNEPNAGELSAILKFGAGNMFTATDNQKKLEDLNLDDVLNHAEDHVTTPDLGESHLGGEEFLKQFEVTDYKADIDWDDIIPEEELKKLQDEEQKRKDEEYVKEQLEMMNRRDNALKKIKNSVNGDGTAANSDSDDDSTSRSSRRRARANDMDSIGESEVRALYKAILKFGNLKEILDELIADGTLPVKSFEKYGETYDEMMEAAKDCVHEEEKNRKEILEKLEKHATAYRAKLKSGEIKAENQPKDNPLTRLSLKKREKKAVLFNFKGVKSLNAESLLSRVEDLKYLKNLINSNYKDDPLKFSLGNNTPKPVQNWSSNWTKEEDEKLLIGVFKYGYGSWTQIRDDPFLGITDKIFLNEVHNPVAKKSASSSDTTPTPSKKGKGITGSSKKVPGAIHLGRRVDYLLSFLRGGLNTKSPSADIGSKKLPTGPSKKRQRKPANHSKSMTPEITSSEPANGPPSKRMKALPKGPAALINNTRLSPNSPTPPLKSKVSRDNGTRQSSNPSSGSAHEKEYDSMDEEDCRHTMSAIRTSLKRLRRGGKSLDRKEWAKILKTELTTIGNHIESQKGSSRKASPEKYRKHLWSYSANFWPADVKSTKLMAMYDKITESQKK

COc1ccc(CC(=O)N2CCc3nnc(N(C)C)cc3C2)cc1F
Percent Effect [1]: -3.64% | Percent Effect [2]: 12.8% | Percent Effect [3]: -2.71% | Percent Effect (Trypanosoma cruzi): -1.97% | Percent Effect [4]: 1.23% | Percent Effect [5]: 17.7% | Percent Effect (Homo sapiens): 20.5% | Percent Effect [6]: 5.26% | Percent Effect [7]: 6.02% | Percent Effect [8]: -0.877%

C[C@@H]1CN(C(=O)c2cccs2)C[C@]12CCN(CCN(C)C)C2=O
Percent Effect [1]: -6.68% | Percent Effect [2]: 9.09% | Percent Effect [3]: 2.17% | Percent Effect (Trypanosoma cruzi): -6.57% | Percent Effect [4]: 0.457% | Percent Effect [5]: 9.87% | Percent Effect (Homo sapiens): 18% | Percent Effect [6]: 0.966% | Percent Effect [7]: -5% | Percent Effect [8]: -8.48%

NC(=O)NC(=O)CCN1CCCN(c2nccs2)CC1
Percent Effect [1]: -0.41% | Percent Effect [2]: 10.7% | Percent Effect [3]: -0.94% | Percent Effect (Trypanosoma cruzi): -4.02% | Percent Effect [4]: 3.1% | Percent Effect [5]: 9.41% | Percent Effect (Homo sapiens): 13.6% | Percent Effect [6]: 7.89% | Percent Effect [7]: 10.3% | Percent Effect [8]: -7.5%

Cc1ccc(C(=O)NCCNc2ncccc2C#N)c(=O)[nH]1
Percent Effect [1]: -1.94% | Percent Effect [2]: 5.2% | Percent Effect [3]: -3.54% | Percent Effect (Trypanosoma cruzi): -8.77% | Percent Effect [4]: -15% | Percent Effect [5]: 15.3% | Percent Effect (Homo sapiens): 17.6% | Percent Effect [6]: 6.86% | Percent Effect [7]: 7.06% | Percent Effect [8]: -7.29%

CCN(CC)C(=O)C(c1ccccc1)N1CCn2c(C)nnc2C1 (stereo not given)
Percent Effect [1]: -4.22% | Percent Effect [2]: 17.9% | Percent Effect [3]: 9.65% | Percent Effect (Trypanosoma cruzi): 7.61% | Percent Effect [4]: 0.82% | Percent Effect [5]: 8.45% | Percent Effect (Homo sapiens): 10.3% | Percent Effect [6]: 7.18% | Percent Effect [7]: 22.9% | Percent Effect [8]: -4.71%

CCc1ncc(C(=O)N2CCOCC2c2c(C)n[nH]c2C)s1 (stereo not given)
Percent Effect [1]: -0.434% | Percent Effect [2]: 10.3% | Percent Effect [3]: -1.82% | Percent Effect (Trypanosoma cruzi): 7.23% | Percent Effect [4]: 0.41% | Percent Effect [5]: 1.11% | Percent Effect (Homo sapiens): -6.48% | Percent Effect [6]: -0.478% | Percent Effect [7]: 8.43% | Percent Effect [8]: -1.09%

Cc1cc(-c2nn(C)c(Cl)c2CN2Cc3ccccc3C(O)C2)no1 (stereo not given)
Percent Effect [1]: -0.14% | Percent Effect [2]: 24.3% | Percent Effect [3]: 18.2% | Percent Effect (Trypanosoma cruzi): 11.2% | Percent Effect [4]: 20.6% | Percent Effect [5]: 6.34% | Percent Effect (Homo sapiens): 47.5% | Percent Effect [6]: 3.72% | Percent Effect [7]: 4.88% | Percent Effect [8]: -1.98%

CC(=O)N1[C@@H](C(=O)NCC2CC2)C[C@@H]2CN(Cc3ccco3)C[C@@H]21
Percent Effect [1]: -0.254% | Percent Effect [2]: 22.1% | Percent Effect [3]: -5.46% | Percent Effect (Trypanosoma cruzi): -0.938% | Percent Effect [4]: 3.2% | Percent Effect [5]: 12.1% | Percent Effect (Homo sapiens): 9.99% | Percent Effect [6]: 3.87% | Percent Effect [7]: 7.5% | Percent Effect [8]: -7.56%

CO[C@@H]1CCN(C(=O)c2ccccn2)[C@H]1Cc1ccccc1
Percent Effect [1]: -0.453% | Percent Effect [2]: 19.5% | Percent Effect [3]: 2.27% | Percent Effect (Trypanosoma cruzi): 1.5% | Percent Effect [4]: -0.457% | Percent Effect [5]: 6.95% | Percent Effect (Homo sapiens): 8.74% | Percent Effect [6]: 8.7% | Percent Effect [7]: 10% | Percent Effect [8]: -6.55%

Cc1ccc(-c2nc(CN3CCn4c(nnc4C4CC4)C3)co2)cc1
Percent Effect [1]: -5.43% | Percent Effect [2]: -5.33% | Percent Effect [3]: -0.413% | Percent Effect (Trypanosoma cruzi): -1.41% | Percent Effect [4]: 0% | Percent Effect [5]: 9.92% | Percent Effect (Homo sapiens): -8.93% | Percent Effect [6]: 6.84% | Percent Effect [7]: 12.8% | Percent Effect [8]: -6.77%

O=C(c1ccco1)N1CCC2(CCC(=O)N2Cc2cccc(F)c2)CC1
Percent Effect [1]: -1.47% | Percent Effect [2]: 14.3% | Percent Effect [3]: 3% | Percent Effect (Trypanosoma cruzi): -1.31% | Percent Effect [4]: 0% | Percent Effect [5]: 6.09% | Percent Effect (Homo sapiens): -5.56% | Percent Effect [6]: 5.8% | Percent Effect [7]: 10% | Percent Effect [8]: -5.07%
